Results from PubChem BioAssay AID1159580 (chemical genetic matrix, 2015).
Screen size: about 5,500 compounds; about 2,000 (36%) were called active. Inconclusive results (about 18%) are left out. No stated cut-off is given here; in the data, active means normalized growth mostly below about 0.91 (no sharp cut-off); inconclusive means no clear call, values can overlap the other calls; inactive means mostly above about 0.92. Some of the results follow.

Test: chemical genetic growth profiling, strain panel (AID 1159580);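 further: tested at 20 µM; growth read once vehicle control cultures reached saturation at 30 °C; 1 = growth at the plate median or of vehicle wells; lower values mean less growth of the strain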
Conditions: S. cerevisiae deletion strains, growth OD
[1] = locus YHR030C, strain SLT2, active compounds read low
[2] = locus YHR079C, strain IRE1, active compounds read low
[3] = locus YJL095W, strain BCK1, active compounds read low
[4] = locus YJR066W, strain TOR1, active compounds read low
[5] = locus YLR113W, strain HOG1, active compounds read low
[6] = locus YNL183C, strain NPR1, active compounds read low
[7] = locus YOR231W, strain MKK1, active compounds read low
[8] = locus YPL256C, strain CLN2, active compounds read low

Measured: normalized growth

O=C1c2cccc3c(Sc4ccccc4)ccc(c23)C(=O)N1NCCO
inactive: locus YAR019C, strain CDC15, active compounds read low 0.921 | locus YBL105C, strain PKC1, active compounds read low 0.926 | locus YBR135W, strain CKS1, active compounds read low 0.92 | locus YBR136W, strain MEC1, active compounds read low 0.929 | locus YBR160W, strain CDC28, active compounds read low 0.922 | locus YDL017W, strain CDC7, active compounds read low 0.929 | locus YDL028C, strain MPS1, active compounds read low 0.924 | locus YDL101C, strain DUN1, active compounds read low 0.916 | locus YDL108W, strain KIN28, active compounds read low 0.929 | locus YDL132W, strain cdc53, active compounds read low 0.941 | locus YDL214C, strain PRR2, active compounds read low 0.861 | locus YDR052C, strain DBF4, active compounds read low 0.941 | locus YDR054C, strain cdc34, active compounds read low 0.936 | locus YDR226W, strain ADK1, active compounds read low 0.952 | locus YDR477W, strain SNF1, active compounds read low 0.853 | locus YER123W, strain YCK3, active compounds read low 0.855 | locus YER133W, strain GLC7, active compounds read low 0.908 | locus YFL009W, strain cdc4, active compounds read low 0.912 | locus YFL029C, strain CAK1, active compounds read low 0.911 | locus YFR003C, strain YPI1, active compounds read low 0.923 | locus YFR019W, strain FAB1, active compounds read low 0.897 | locus YFR028C, strain CDC14, active compounds read low 0.938 | locus YGR040W, strain KSS1, active compounds read low 0.859 | locus YGR052W, strain FMP48, active compounds read low 0.83 | locus YGR092W, strain DBF2, active compounds read low 0.734 | [2] 0.84 | locus YHR082C, strain KSP1, active compounds read low 0.8 | locus YHR205W, strain SCH9, active compounds read low 0.857 | locus YIL147C, strain SLN1, active compounds read low 0.921 | [3] 0.771 | locus YJL128C, strain PBS2, active compounds read low 0.816 | locus YJL157C, strain FAR1, active compounds read low 0.896 | locus YJR016C, strain ILV3, active compounds read low 0.921 | locus YJR066W, strain TOR1 (second series), active compounds read low 0.93 | [4] 0.805 | locus YKL048C, strain ELM1, active compounds read low 0.831 | locus YKL067W, strain YNK1, active compounds read low 0.861 | locus YKL101W, strain HSL1, active compounds read low 0.804 | locus YKL193C, strain SDS22, active compounds read low 0.912 | locus YKL203C, strain TOR2, active compounds read low 0.887 | locus YLR133W, strain CKI1, active compounds read low 0.844 | locus YLR403W, strain SFP1, active compounds read low 0.863 | locus YML070W, strain DAK1, active compounds read low 0.857 | locus YMR001C, strain CDC5, active compounds read low 0.914 | locus YMR205C, strain PFK2 (second series), active compounds read low 0.854 | locus YMR277W, strain FCP1, active compounds read low 0.904 | locus YNL006W, strain LST8, active compounds read low 0.931 | locus YNL020C, strain ARK1, active compounds read low 0.814 | locus YNL161W, strain CBK1, active compounds read low 0.927 | [6] 0.784 | locus YNL207W, strain RIO2, active compounds read low 0.922 | locus YNL222W, strain SSU72, active compounds read low 0.921 | locus YNL307C, strain MCK1 (second series), active compounds read low 0.834 | locus YOL078W, strain AVO1, active compounds read low 0.911 | locus YOL136C, strain PFK27, active compounds read low 0.853 | locus YOR061W, strain CKA2, active compounds read low 0.877 | locus YOR119C, strain RIO1, active compounds read low 0.936 | [7] 0.845 | locus YOR329C, strain SCD5, active compounds read low 0.93 | locus YPL031C, strain PHO85, active compounds read low 0.837 | locus YPL153C, strain RAD53, active compounds read low 0.82 | locus YPL204W, strain HRR25, active compounds read low 0.837 | locus YPL209C, strain IPL1, active compounds read low 0.923 | locus YPR025C, strain CCL1, active compounds read low 0.926 | locus YPR106W, strain ISR1, active compounds read low 0.915 | locus YPR111W, strain DBF20, active compounds read low 0.957 | strain NNK1, active compounds read low 0.897 | strain TSCII, active compounds read low 0.917
active: [1] 0.577 | [5] 0.771 | [8] 0.757

C[N+]1(C)CCOC(O)(c2ccc(-c3ccc(C4(O)C[N+](C)(C)CCO4)cc3)cc2)C1 (stereo unspecified)
inactive: locus YAL040C, strain CLN3, active compounds read low 1.09 | locus YCL061C, strain MRC1 (second series), active compounds read low 0.993 | locus YDR150W, strain NUM1, active compounds read low 0.99 | locus YDR363W, strain ESC2, active compounds read low 1.02 | locus YER002W, strain NOP16, active compounds read low 1 | locus YGR078C, strain PAC10, active compounds read low 1.01 | locus YMR263W, strain SAP30, active compounds read low 1 | locus YMR307W, strain GAS1, active compounds read low 0.993 | locus YNL153C, strain GIM3, active compounds read low 1.05 | locus YNL175C, strain NOP13, active compounds read low 1 | locus YNL197C, strain WHI3, active compounds read low 1.01 | locus YNL224C, strain SQS1, active compounds read low 1 | locus YOR083W, strain WHI5 (second series), active compounds read low 1.02 | locus YPL055C, strain LGE1, active compounds read low 0.971 | locus YPL241C, strain CIN2, active compounds read low 1

CC(C)NCC(O)COc1ccc(COCCOC(C)C)cc1 (stereo unspecified)
inactive: locus YAL021C, strain ccr4, active compounds read low 1 | locus YAL026C, strain drs2, active compounds read low 1.01 | locus YAL030W, strain snc1, active compounds read low 0.998 | locus YBL061C, strain skt5, active compounds read low 0.997 | locus YBR009C, strain hhf1, active compounds read low 0.998 | locus YBR023C, strain chs3, active compounds read low 0.998 | locus YBR171W, strain sec66, active compounds read low 1 | locus YBR231C, strain swc5, active compounds read low 1 | locus YBR279W, strain paf1, active compounds read low 1 | locus YCL011C, strain gbp2, active compounds read low 1.01 | locus YCL016C, strain dcc1, active compounds read low 0.999 | locus YCL061C, strain MRC1, active compounds read low 1 | locus YCL069W, strain vba3, active compounds read low 1 | locus YCR088W, strain abp1, active compounds read low 0.997 | locus YDL005C, strain med2, active compounds read low 1 | locus YDL040C, strain nat1, active compounds read low 1 | locus YDR001C, strain nth1, active compounds read low 1.01 | locus YDR069C, strain doa4, active compounds read low 1.02 | locus YDR137W, strain rgp1, active compounds read low 1.02 | locus YDR159W, strain sac3, active compounds read low 0.979 | locus YDR195W, strain ref2 0.97 | locus YDR297W, strain sur2, active compounds read low 1.01 | locus YDR334W, strain swr1, active compounds read low 1 | locus YDR335W, strain msn5, active compounds read low 1 | locus YDR392W, strain spt3, active compounds read low 0.947 | locus YEL003W, strain gim4, active compounds read low 1 | locus YEL037C, strain rad23, active compounds read low 1.02 | locus YEL061C, strain CIN8 (second series), active compounds read low 1 | locus YER015W, strain faa2, active compounds read low 0.995 | locus YER016W, strain bim1, active compounds read low 0.988 | locus YER111C, strain swi4, active compounds read low 1 | locus YER155C, strain BEM2 (second series), active compounds read low 1 | locus YFR010W, strain ubp6, active compounds read low 1.03 | locus YGL167C, strain pmr1, active compounds read low 1.01 | locus YGL173C, strain kem1, active compounds read low 1 | locus YGL227W, strain vid30, active compounds read low 1 | locus YGL240W, strain doc1, active compounds read low 1 | locus YGL253W, strain hxk2, active compounds read low 0.999 | locus YHR013C, strain ard1, active compounds read low 0.995 | locus YHR027C, strain rpn1, active compounds read low 0.999 | [1] 1.04 | [2] 1.05 | locus YHR142W, strain chs7, active compounds read low 1.01 | locus YJL092W, strain hpr5, active compounds read low 0.994 | locus YJL095W, strain BCK1 (second series), active compounds read low 1 | [3] 0.976 | locus YJL115W, strain asf1, active compounds read low 0.999 | locus YJL129C, strain trk1, active compounds read low 1 | locus YJL154C, strain vps35, active compounds read low 1.01 | locus YJL164C, strain tpk1, active compounds read low 1.01 | locus YJL166W, strain qcr8, active compounds read low 1.01 | locus YJL187C, strain SWE1, active compounds read low 1.01 | [4] 0.987 | locus YKL160W, strain elf1, active compounds read low 1 | locus YKR026C, strain gcn3, active compounds read low 0.986 | locus YKR091W, strain srl3, active compounds read low 1 | locus YLL001W, strain dnm1, active compounds read low 0.983 | locus YLL026W, active compounds read low 0.998 | locus YLL041C, strain sdh2, active compounds read low 1 | locus YLR027C, strain aat2, active compounds read low 0.998 | [5] 0.984 | locus YLR221C, strain rsa3, active compounds read low 1.01 | locus YLR258W, strain gsy2, active compounds read low 0.999 | locus YLR262C, strain YPT6 (second series), active compounds read low 1.01 | locus YLR320W, strain mms22, active compounds read low 0.999 | locus YLR342W, strain FKS1, active compounds read low 1 | locus YLR357W, strain rsc2, active compounds read low 0.982 | locus YLR370C, strain arc18, active compounds read low 1 | locus YLR384C, strain iki3, active compounds read low 0.999 | locus YML120C, strain ndi1, active compounds read low 0.984 | locus YMR058W, strain fet3, active compounds read low 1.01 | locus YMR125W, strain sto1, active compounds read low 0.994 | locus YMR129W, active compounds read low 1 | locus YMR205C, strain PFK2, active compounds read low 0.981 | locus YMR231W, strain pep5, active compounds read low 0.998 | locus YNL071W, strain lat1, active compounds read low 1.01 | [6] 0.996 | locus YNL209W, strain ssb2, active compounds read low 1 | locus YNL248C, strain rpa49, active compounds read low 0.999 | locus YNL322C, strain KRE1 (second series), active compounds read low 0.987 | locus YNR049C, strain mso1, active compounds read low 1 | locus YOR001W, strain rrp6, active compounds read low 1 | locus YOR070C, strain gyp1, active compounds read low 1.01 | locus YOR080W, strain dia2, active compounds read low 0.997 | locus YOR083W, strain WHI5, active compounds read low 1 | locus YOR106W, strain vam3, active compounds read low 1.01 | [7] 1.03 | locus YOR265W, strain rbl2, active compounds read low 1.03 | locus YOR270C, strain vph1, active compounds read low 1.01 | locus YOR290C, strain snf2, active compounds read low 1 | locus YPL051W, strain arl3, active compounds read low 1 | locus YPL078C, strain atp4, active compounds read low 1.01 | locus YPL106C, strain sse1, active compounds read low 1 | locus YPL240C, strain hsp82, active compounds read low 1.01 | [8] 1.03
